About 14,000 (4.5%) of roughly 310,000 compounds showed an effect of 50% or more. Effects have a minus sign here. The sample as a whole holds a higher share of strong results than the screen did.
target: human ether-à-go-go-related gene (hERG) potassium channel (human, UniProt Q12809); experiment: primary screen, population patch clamp on CHO cells stably expressing hERG; higher = less effect of the substance
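Also: peak tail current of the secondary pulse compared with the same well before compound.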

Sequence of human ether-à-go-go-related gene (hERG) potassium channel (Q12809 whole entry, looked up): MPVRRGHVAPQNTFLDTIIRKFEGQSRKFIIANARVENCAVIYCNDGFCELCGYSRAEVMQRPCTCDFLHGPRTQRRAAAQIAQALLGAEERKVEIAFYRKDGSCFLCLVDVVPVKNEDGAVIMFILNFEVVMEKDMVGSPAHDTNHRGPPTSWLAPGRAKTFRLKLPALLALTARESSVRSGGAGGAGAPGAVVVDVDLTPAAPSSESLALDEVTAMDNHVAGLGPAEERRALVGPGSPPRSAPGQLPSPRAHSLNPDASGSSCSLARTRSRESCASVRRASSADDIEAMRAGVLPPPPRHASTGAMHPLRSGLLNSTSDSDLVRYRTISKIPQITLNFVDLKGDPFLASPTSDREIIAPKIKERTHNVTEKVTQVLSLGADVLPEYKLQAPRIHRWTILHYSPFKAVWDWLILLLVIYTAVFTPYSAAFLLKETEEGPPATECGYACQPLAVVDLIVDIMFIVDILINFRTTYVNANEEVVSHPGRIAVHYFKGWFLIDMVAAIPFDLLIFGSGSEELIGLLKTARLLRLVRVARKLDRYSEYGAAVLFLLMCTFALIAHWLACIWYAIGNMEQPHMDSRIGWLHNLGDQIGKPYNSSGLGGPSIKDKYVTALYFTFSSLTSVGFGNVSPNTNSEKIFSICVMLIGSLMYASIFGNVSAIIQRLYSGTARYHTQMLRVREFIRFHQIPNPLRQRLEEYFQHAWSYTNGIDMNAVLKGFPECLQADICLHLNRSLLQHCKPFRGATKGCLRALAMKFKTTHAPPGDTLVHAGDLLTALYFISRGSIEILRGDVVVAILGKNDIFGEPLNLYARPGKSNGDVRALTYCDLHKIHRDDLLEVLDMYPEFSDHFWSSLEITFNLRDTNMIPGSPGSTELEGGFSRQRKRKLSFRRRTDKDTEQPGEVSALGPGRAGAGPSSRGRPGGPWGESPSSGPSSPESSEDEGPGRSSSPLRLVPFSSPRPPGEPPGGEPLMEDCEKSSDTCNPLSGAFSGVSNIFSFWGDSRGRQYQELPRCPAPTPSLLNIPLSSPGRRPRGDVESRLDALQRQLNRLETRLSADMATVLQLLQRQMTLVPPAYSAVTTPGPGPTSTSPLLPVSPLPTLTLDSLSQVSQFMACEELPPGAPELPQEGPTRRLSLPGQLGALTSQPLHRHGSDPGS

Row | SMILES | hERG current change (%, negative = inhibition) at 10uM [%]
1 | O=C(NCCCN1CCOCC1)C(=O)N/N=C/c1ccccc1 | -20.2
2 | CC(C)NC(=O)C1CCCN(c2nnc(-n3cccc3)s2)C1 (stereo not drawn) | -16.4
3 | CC1CCC(C(C)C)C(OC(=O)Cn2c(-c3ccc(Cl)cc3)[n+](C)c3ccccc32)C1.[Cl-] (stereo not drawn) | -82.9
4 | C=CCc1cccc2cc(C(=O)N3CCN(c4ccccn4)CC3)c(=O)oc12 | -38.9
5 | CCn1cc(C(=O)NCCCN(CC(C)C)CC(C)C)c(=O)c2cc(S(=O)(=O)N3CCOCC3)ccc21 | -11.3
6 | Cc1ccc(/C=N\NC(=O)/C(=C\Nc2nccc(C)n2)NC(=O)c2ccccc2)cc1 | -9.72
7 | COc1cc(NC(=O)C(c2ccccc2)c2ccccc2)c(C(=O)O)cc1OC | 16.7
8 | COc1ccc(NC(=O)Cn2c(=O)n(-c3ccccc3)c(=O)c3sccc32)c(OC)c1 | 0.835
9 | COc1cccc(N2CCN(CC(=O)Nc3ccc(SC(F)F)cc3)CC2)c1 | -65.5
10 | COc1ccccc1C(=O)OCn1nnc2ccccc2c1=O | -1.17
11 | O=S(=O)(NC1CCCCC1Sc1ncccn1)c1ccccc1 (stereo not drawn) | -5.72
12 | Cc1ccc(-n2nc(C)c3c(C)c(CCC(=O)NCc4ccccc4)c(C)nc32)cc1 | 10.5
13 | Cc1cccc(C)c1OCc1cc(C(=O)N(Cc2nccn2C)C(C)C)no1 | -5.91
14 | COc1cc(-c2noc(C)c2C(=O)NCCc2c[nH]c3ccccc23)cc(OC)c1OC | 0.397
15 | COc1ccc2[nH]c3c(=O)n(CCCCC(=O)NCCC(C)C)c(=S)[nH]c3c2c1 | 16.3
16 | CC(Sc1nnc(C2CCCCC2)n1N)C(=O)NCc1ccc2c(c1)OCO2 (stereo not drawn) | 3.2
17 | Cc1ccc(S(=O)(=O)NCC2CCC(C(=O)NCc3ccc4c(c3)OCO4)CC2)cc1 (stereo not drawn) | -0.473
18 | CCOc1cc(CNC(C)(C)C)ccc1OCC(=O)Nc1cccc(C(F)(F)F)c1.Cl | -13.7
19 | CCCc1c(C(=O)NNc2cc(C(F)(F)F)ccc2Cl)cnn1-c1ccccc1 | 0.78
20 | O=C(NC1CCCC1)c1cc(S(=O)(=O)N2CCOCC2)c(Cl)cc1Cl | -8.15

Row | SMILES | hERG current change (%, negative = inhibition) at 10uM [%]
21 | O=S(=O)(c1ccc(Br)cc1)c1nc(-c2ccccc2)oc1N1CCOCC1 | -30.7
22 | O=C(NCCCCC(NC(=O)c1ccc([N+](=O)[O-])cc1)C(=O)O)c1ccc([N+](=O)[O-])cc1 (stereo not drawn) | -44.7
23 | CN(Cc1nc(Cc2cccc(C(F)(F)F)c2)no1)C1CC(C)(C)NC(C)(C)C1 | -12.3
24 | CCOc1ccccc1N1CCN(C/C=C/c2ccc(N(C)C)cc2)CC1 | -60.1
25 | Cl.Clc1cccc(CN2C3=NCCCN3c3ccccc32)c1 | -75.4
26 | Cc1c(C(=O)O)cccc1-c1ccc(/C=N/Nc2ccc(Br)cc2)o1 | 30.2
27 | O=C(Nc1ccc(Cl)cn1)c1ccccc1F | -1.25
28 | O=C(NCC(=O)N(Cc1ccccc1)C(C(=O)NC1CCCC1)c1ccncc1)c1ccco1 (stereo not drawn) | 5.71
29 | Cc1ccc(CNC(=O)Cn2cnc(S(=O)(=O)N3CCC(C)CC3)c2)o1 | -62.1
30 | O=C(NCc1cccs1)C1CCCN1C(=O)Nc1ccccc1 (stereo not drawn) | 21
31 | CS(=O)(=O)N(CC(=O)N1CCN(Cc2ccccc2)CC1)c1ccccc1F | -5.93
32 | COc1ccc(CCC(N)=O)cc1OC | 11.1
33 | CC1(C)CC(=O)N(CC(=O)NC2CCCC2)c2ccccc2S1(=O)=O | 11.7
34 | O=C(NCc1cccs1)c1cc(S(=O)(=O)N2CCCCC2)ccc1Cl | 5.07
35 | COc1ccc(N2C(=O)CSC2c2ccc([N+](=O)[O-])cc2)cc1 (stereo not drawn) | -37.3
36 | O=C(c1ccc2nc[nH]c2c1)N1CCN(c2ncc(C(F)(F)F)cc2Cl)CC1 | -53.6
37 | CCC(=O)N1CC2(c3ccccc3)CN(C(=O)CC)CC(c3ccccc3)(C1)C2=O | 5.6
38 | COc1ccc(NC(=O)CN2CCN(CC(=O)Nc3ccccc3F)CC2)c(OC)c1 | -63.5
39 | CC1=NN(c2ccccc2)C(=O)C1/C=C1\C(=O)NC(=O)N(c2cc(C)cc(C)c2)C1=O (stereo not drawn) | 6.47
40 | O=C(O)CCCC(=O)N1CCN(c2cccc(Cl)c2)CC1 | 2.98

Row | SMILES | hERG current change (%, negative = inhibition) at 10uM [%]
41 | O=C(Cc1ccc(F)cc1)N1CCC(CC2CC(c3cccc(Br)c3)=NO2)(C(=O)NCC2CCCCC2)CC1 (stereo not drawn) | -8.67
42 | O=C(CNCc1ccc(Cl)cc1)NCc1ccco1.O=C(O)C(=O)O | -17.3
43 | C=CCc1ccc(OCC(O)CN2CCCCC2)c(OC)c1 (stereo not drawn) | -54.8
44 | COc1cc(CNCc2ccccn2)ccc1OCC(=O)NC1CCCCC1.Cl | -14.5
45 | COc1cc(/C=C(\C#N)C(=O)NCc2cccs2)ccc1O | -0.725
46 | Cc1cc(C(N)=O)c2cc(Br)ccc2n1 | 1.34
47 | Cc1cccc(CN2CCC(C(=O)Nc3ccc(-n4nc(C)cc4C)cc3)CC2)n1 | -25.2
48 | Cc1ccc(-n2cc(CNCCN3CCOC3=O)c(-c3cccc(C)c3)n2)cc1 | -69.1
49 | O=C(NC1CC2CCC(C1)N2Cc1ccccc1)c1ccccc1Cl (stereo not drawn) | -40.6
50 | COc1ccc(CN2CCN(CC=C(C)C)C(CCO)C2)cc1Cn1cncn1 (stereo not drawn) | -0.719
51 | CC(C)N(C)C(=O)CCc1nnc(CCc2c[nH]c3ccccc23)o1 | 6.75
52 | O=C(Nc1cc(S(=O)(=O)N2CCOCC2)ccc1N1CCCCC1)c1cc(-c2ccccn2)nc2ccccc12 | 0.703
53 | CC(C)CN(C(=O)C1CC1)c1c(N)n(Cc2ccccc2)c(=O)[nH]c1=O | 21.2
54 | S=C(Nc1ccccc1Cl)N(CCN1CCCCC1)Cc1ccco1 | -42.3
55 | COc1cc(S(=O)(=O)NCc2cccnc2)ccc1F | -5.7
56 | Cl.c1coc(CNc2nc(N3CCCCC3)nc3ccccc23)c1 | -77.5
57 | CCOc1ccc(NC(=O)CN(C)C(=O)c2cc([N+](=O)[O-])ccc2N2CCOCC2)cc1OCC | -52.5
58 | c1ccc(-c2ccc3nnnn3n2)cc1 | 5.72
59 | O=C(NCCc1ccccc1)c1ccc(Cl)c([N+](=O)[O-])c1 | -27.2
60 | CCOc1ccc(C2CC(c3ccc(CC)cc3)Nc3nc(N)nn32)cc1 (stereo not drawn) | 1.96

Reference: PMC4336329 (PLoS ONE, 2015)
